Data on 40 sequences can be found in the supplement of paper PMC10681739.
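Wherever RUNX1 binding intensity (PBM fluorescence) in presence of ETS1, normalised to RUNX1-only experiment is given: Full-length recombinant human ETS1 or RUNX1 bound to double-stranded 36-bp genomic probes on microarrays, detected by protein-specific primary antibody and Alexa488 secondary, spot fluorescence as median of four replicate spots.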
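Wherever RUNX1 binding intensity (PBM fluorescence), RUNX1 alone is given: Full-length recombinant human RUNX1 bound to double-stranded 36-bp genomic probes on a high-density microarray, scored as Alexa488 fluorescence per spot via anti-RUNX1 antibody, median of four replicate spots.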

The first assay addresses RUNX1 (UniProt Q01196). In words: RUNX1 binding intensity (PBM fluorescence), RUNX1 alone (arbitrary fluorescence units); higher = stronger binding. The note with it: RUNX1 concentration 2 nM; ETS1 concentration 0 nM. How it is done: (§1)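 Cooperative gcPBM on 36-bp genomic probes with neighbouring ETS1 and RUNX1 sites. Recombinant human RUNX1 (2 nM) was incubated alone or with ETS1 (25 nM) and detected with anti-RUNX1 antibody plus Alexa488 secondary. Values are medians over 4 replicate spots; the RUNX1+ETS1 data were normalised to the RUNX1-only data. The probes sit in constant array flanks that are not printed.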
TTCAGGAAATGCAAACGGCTGCAGAGACCGCAGAGG had an RUNX1 binding intensity of 793.
AGCAGGAAGTATGTTGAAAGTCATAACCACAGCAAA gave an RUNX1 binding intensity of 776.
Same read-out and setting: to TTGTCACGTCCGGCACGCCGCGAACCGCAAGGAACC belongs 1270; to GGTTCTCTAGGGAGAGGATGTGGGTTTGTCTCTGGG, 791.
The same measure, in the same setting: to AAAGGCGGAAGGGGGGCAGGGAACCCACAAAACAGA belongs 959; to TCCTTTTCCGGTGGCGGCGCCGCGCGGTGAGGTTGT, 731; to AAGAACCTAGAGGATGTGTGGTTTTATGTGCAGGGT, 914.
Sequence GGGTGCTTCCTATAAACAATGACTCATTACCGCACT returned an RUNX1 binding intensity of 920.
Still for that read-out and setting: to GCGGCTGAGAACACAGGATGTGGCTTTTGGCAGATG belongs 674; to CTCTGCTTCCTGTCTTTGAATGCCTCTGTGGTTTTC, 2080; to CCCGGGGGCAGGAAATGTCGCCTTACCCACAGCCTT, 873.
Still for that read-out and setting: to TGGAGAGCACAGGAAGTGGCCCACAGCCCAGGCCAA belongs 766; to GGTTTCGCTTCCGGGTTAGGCGGCCGCAGAAGCGTA, 790; to GCCACATATTTCCTGTGACAACCCTGTGGTGTGGCT, 848.
Same read-out and setting: to CTCCGGCGGAAGTTGTCTCTTCGCCGCCGCCGCAGC belongs 792.
As for GGCGCGGGCTGCTTCCGGTCTGCGGGCCTGAGGAGG, the RUNX1 binding intensity was 672.
Same read-out and setting: to GGGCGCGACTTCCGGGGCGGCGGTTGCATCAGATTC belongs 774.
As to GGTTGTAAGTTCACAGGATGTGGTGTGTCCCTGTGG, the RUNX1 binding intensity was found to be 827.
Still for that read-out and setting: to GGGGCTCCGCAGGAAGTAGGGCTCCCACAACTTTGC belongs 664.

The next assay concerns the target T1, ETS1 (UniProt P14921).
T1 sequence: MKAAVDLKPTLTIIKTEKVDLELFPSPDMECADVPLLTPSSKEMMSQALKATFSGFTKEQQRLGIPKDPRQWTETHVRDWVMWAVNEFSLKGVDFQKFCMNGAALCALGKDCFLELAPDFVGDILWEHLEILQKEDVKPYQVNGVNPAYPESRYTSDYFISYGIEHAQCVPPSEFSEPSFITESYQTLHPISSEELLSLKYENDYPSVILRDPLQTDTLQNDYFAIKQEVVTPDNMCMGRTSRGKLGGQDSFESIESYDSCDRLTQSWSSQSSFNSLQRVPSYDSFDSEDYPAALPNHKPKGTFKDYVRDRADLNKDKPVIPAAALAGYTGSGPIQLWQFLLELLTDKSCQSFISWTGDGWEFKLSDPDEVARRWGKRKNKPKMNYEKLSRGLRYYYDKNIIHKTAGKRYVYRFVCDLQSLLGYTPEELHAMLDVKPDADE
The assay is described as follows: ETS1 binding intensity (PBM fluorescence) in presence of RUNX1, normalised to ETS1-only experiment (arbitrary fluorescence units); higher = stronger binding. The following applies: ETS1 concentration 1 nM; RUNX1 concentration 25 nM.
Consider GCGAAAAACGCGGAAATGCGGTGGCGGCGGCCCGCT, for which the ETS1 binding intensity is 1190.
Same read-out and setting: to GCAGCCCAGCTTCCTGCAGACCAAAACCACAAGCAG belongs 2540; to GCCGGGCACCCCGGAAGACCGCTGGGAACCGGCTTT, 1070; to TGGCAGCGGGTGCGGAAACCACAGGCCTCCAGGCTT, 1520.
Same read-out and setting: to CCACCCTCCGTCCGGCCGCGACCGCGAGGAGGAAGA belongs 1060; to TTTCAAAACCCGGAAATGACCGCCAGGCTGGCATCA, 6320; to GCCAGCGGGGCTTCCGGCCCCGCAGGCAGAAGTCGA, 1290.
On the same count and under the same terms, to CGGCAGGGAAGCAGGAAACCGCGAGTGGAGAAAGGG belongs 3790; to AGGCTTCCGGCCACGCCCCCTTCCCGCGGTTGCTAG, 1140; to AAGAGGAAATAAATACCAGAGTGAACCCACAAACCT, 943.
Turning to CCTGTTTCCTGCCATCTGCCCTTCCTTTGTGGTCAA, the ETS1 binding intensity is 1260.
For the sequence AGCTTGCGCAGGAAGTCTGCGGCAGGAGGGCGTCCT, the ETS1 binding intensity was found to be 2760.
Still for that read-out and setting: to CTGCTGACCAAAACAGGATGTGGTCTACACAAAGTG belongs 36600; to CTGCGTTTCCTCTGAGTTTTGCATGTTGAGGTTGGA, 382.
On the same count and under the same terms, to TTCTTCACTTCCTTCTCTCCGTGGTTTCGCCATTAG belongs 436; to GCGATCGGAGCGGAAGTGGAGCTACCGCCACCGCCG, 8910.
Same read-out and setting: to TGCCCTGACTTCCTGGTCCTGTGGTCAAGGATGGGG belongs 2810.
For the sequence AAACCCTGAGTAATCGGAAGTGGTTAGGAGTGAGAG, the ETS1 binding intensity was 6580.
On the same count and under the same terms, to CAGCCGACTTCCGGGGTGGGGCTTGCTGCCGCAGAG belongs 1780.
Same read-out and setting: to CGATTCCGGAGACAGGCCCCACCGTGCGGTAAACTG belongs 810; to ACAGATACAGCCTCAGGAAGTGGTTTTGTATCTCTG, 6160.
Same read-out and setting: to TTCAGGAAATGCAAACGGCTGCAGAGACCGCAGAGG belongs 2490; to AGCAGGAAGTATGTTGAAAGTCATAACCACAGCAAA, 3050; to TTGTCACGTCCGGCACGCCGCGAACCGCAAGGAACC, 1800.
For the sequence GGTTCTCTAGGGAGAGGATGTGGGTTTGTCTCTGGG, the ETS1 binding intensity was determined as 6540.
For AAAGGCGGAAGGGGGGCAGGGAACCCACAAAACAGA, the ETS1 binding intensity is 610.
With TCCTTTTCCGGTGGCGGCGCCGCGCGGTGAGGTTGT, the ETS1 binding intensity was 615.
On the same count and under the same terms, to AAGAACCTAGAGGATGTGTGGTTTTATGTGCAGGGT belongs 1830.
Still for that read-out and setting: to GGGTGCTTCCTATAAACAATGACTCATTACCGCACT belongs 474; to GCGGCTGAGAACACAGGATGTGGCTTTTGGCAGATG, 12800; to CTCTGCTTCCTGTCTTTGAATGCCTCTGTGGTTTTC, 2540.
On the same count and under the same terms, to CCCGGGGGCAGGAAATGTCGCCTTACCCACAGCCTT belongs 5930; to TGGAGAGCACAGGAAGTGGCCCACAGCCCAGGCCAA, 6890.
For the sequence GGTTTCGCTTCCGGGTTAGGCGGCCGCAGAAGCGTA, the ETS1 binding intensity was determined as 1340.
Still for that read-out and setting: to GCCACATATTTCCTGTGACAACCCTGTGGTGTGGCT belongs 723.
On the same count and under the same terms, to CTCCGGCGGAAGTTGTCTCTTCGCCGCCGCCGCAGC belongs 5200; to GGCGCGGGCTGCTTCCGGTCTGCGGGCCTGAGGAGG, 5010; to GGGCGCGACTTCCGGGGCGGCGGTTGCATCAGATTC, 1780.
Still for that read-out and setting: to GGTTGTAAGTTCACAGGATGTGGTGTGTCCCTGTGG belongs 6360; to GGGGCTCCGCAGGAAGTAGGGCTCCCACAACTTTGC, 2310.

The target in the next assay is RUNX1 (UniProt Q01196). The assay is described as follows: RUNX1 binding intensity (PBM fluorescence) in presence of ETS1, normalised to RUNX1-only experiment (arbitrary fluorescence units); higher = stronger binding. The note with it: RUNX1 concentration 2 nM; ETS1 concentration 25 nM. As to the method: as §1
RUNX1, sequence (Q01196 whole entry): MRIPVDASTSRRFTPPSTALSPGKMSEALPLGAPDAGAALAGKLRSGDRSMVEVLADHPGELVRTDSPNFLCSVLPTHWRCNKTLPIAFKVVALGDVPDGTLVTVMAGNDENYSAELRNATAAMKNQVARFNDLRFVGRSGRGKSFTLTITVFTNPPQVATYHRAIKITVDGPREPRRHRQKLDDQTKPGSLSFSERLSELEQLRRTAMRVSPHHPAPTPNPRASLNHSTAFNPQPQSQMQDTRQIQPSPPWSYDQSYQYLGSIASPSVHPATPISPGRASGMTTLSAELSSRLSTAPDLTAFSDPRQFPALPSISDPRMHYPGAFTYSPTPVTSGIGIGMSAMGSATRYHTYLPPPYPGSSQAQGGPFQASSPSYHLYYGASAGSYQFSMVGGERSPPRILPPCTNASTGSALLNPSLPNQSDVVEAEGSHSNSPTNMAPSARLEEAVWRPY
As for GCGAAAAACGCGGAAATGCGGTGGCGGCGGCCCGCT, the RUNX1 binding intensity was found to be 1210.
As for GCAGCCCAGCTTCCTGCAGACCAAAACCACAAGCAG, the RUNX1 binding intensity is 4140.
Take GCCGGGCACCCCGGAAGACCGCTGGGAACCGGCTTT: the RUNX1 binding intensity is 1080.
Still for that read-out and setting: to TGGCAGCGGGTGCGGAAACCACAGGCCTCCAGGCTT belongs 2470; to CCACCCTCCGTCCGGCCGCGACCGCGAGGAGGAAGA, 1130; to TTTCAAAACCCGGAAATGACCGCCAGGCTGGCATCA, 1380.
Same read-out and setting: to GCCAGCGGGGCTTCCGGCCCCGCAGGCAGAAGTCGA belongs 1260; to CGGCAGGGAAGCAGGAAACCGCGAGTGGAGAAAGGG, 2170.
On to AGGCTTCCGGCCACGCCCCCTTCCCGCGGTTGCTAG, for which the RUNX1 binding intensity was 2360.
On the same count and under the same terms, to AAGAGGAAATAAATACCAGAGTGAACCCACAAACCT belongs 903.
The same measure, in the same setting: to CCTGTTTCCTGCCATCTGCCCTTCCTTTGTGGTCAA belongs 6290; to AGCTTGCGCAGGAAGTCTGCGGCAGGAGGGCGTCCT, 908.
On the same count and under the same terms, to CTGCTGACCAAAACAGGATGTGGTCTACACAAAGTG belongs 3500.
Consider CTGCGTTTCCTCTGAGTTTTGCATGTTGAGGTTGGA, for which the RUNX1 binding intensity was determined as 1280.
Turning to TTCTTCACTTCCTTCTCTCCGTGGTTTCGCCATTAG, the RUNX1 binding intensity amounted to 3130.
With GCGATCGGAGCGGAAGTGGAGCTACCGCCACCGCCG, the RUNX1 binding intensity was 1290.
The same measure, in the same setting: to TGCCCTGACTTCCTGGTCCTGTGGTCAAGGATGGGG belongs 2000; to AAACCCTGAGTAATCGGAAGTGGTTAGGAGTGAGAG, 1310; to CAGCCGACTTCCGGGGTGGGGCTTGCTGCCGCAGAG, 1730.
For CGATTCCGGAGACAGGCCCCACCGTGCGGTAAACTG, the RUNX1 binding intensity was 931.
Still for that read-out and setting: to ACAGATACAGCCTCAGGAAGTGGTTTTGTATCTCTG belongs 1070; to TTCAGGAAATGCAAACGGCTGCAGAGACCGCAGAGG, 1090.
As to AGCAGGAAGTATGTTGAAAGTCATAACCACAGCAAA, the RUNX1 binding intensity amounted to 1020.
The same measure, in the same setting: to TTGTCACGTCCGGCACGCCGCGAACCGCAAGGAACC belongs 2720; to GGTTCTCTAGGGAGAGGATGTGGGTTTGTCTCTGGG, 1570; to AAAGGCGGAAGGGGGGCAGGGAACCCACAAAACAGA, 857.
Still for that read-out and setting: to TCCTTTTCCGGTGGCGGCGCCGCGCGGTGAGGTTGT belongs 1880; to AAGAACCTAGAGGATGTGTGGTTTTATGTGCAGGGT, 1150.
As for GGGTGCTTCCTATAAACAATGACTCATTACCGCACT, the RUNX1 binding intensity worked out at 976.
GCGGCTGAGAACACAGGATGTGGCTTTTGGCAGATG: the RUNX1 binding intensity amounted to 1680.
On the same count and under the same terms, to CTCTGCTTCCTGTCTTTGAATGCCTCTGTGGTTTTC belongs 4320; to CCCGGGGGCAGGAAATGTCGCCTTACCCACAGCCTT, 1210; to TGGAGAGCACAGGAAGTGGCCCACAGCCCAGGCCAA, 1280.
Same read-out and setting: to GGTTTCGCTTCCGGGTTAGGCGGCCGCAGAAGCGTA belongs 1980.
Same read-out and setting: to GCCACATATTTCCTGTGACAACCCTGTGGTGTGGCT belongs 1640; to CTCCGGCGGAAGTTGTCTCTTCGCCGCCGCCGCAGC, 1690.
Regarding GGCGCGGGCTGCTTCCGGTCTGCGGGCCTGAGGAGG, the RUNX1 binding intensity was 1770.
Same read-out and setting: to GGGCGCGACTTCCGGGGCGGCGGTTGCATCAGATTC belongs 2100.
Same read-out and setting: to GGTTGTAAGTTCACAGGATGTGGTGTGTCCCTGTGG belongs 1400.
Same read-out and setting: to GGGGCTCCGCAGGAAGTAGGGCTCCCACAACTTTGC belongs 1040.
